The whole screen tested about 10,000 compounds, of which about 5,600 (56%) were called active. No stated cut-off is given here; in the data, active means inhibition above about 40%; inactive means the rest. So high a share suggests a set chosen from earlier hits. The list is a sample of the results.
target: Protein Mdm4 (Homo sapiens) + E3 ubiquitin-protein ligase Mdm2 (Homo sapiens) (UniProt O15151+Q00987); assay: Mdm2-MdmX complex disruptors, retested hits, confirmation, luminescence, single concentration (AID 489028); conditions: Mdm2-MdmX binding, luminescent assay; at 8 µM; hits give high values
Sequence (O15151 whole entry, looked up): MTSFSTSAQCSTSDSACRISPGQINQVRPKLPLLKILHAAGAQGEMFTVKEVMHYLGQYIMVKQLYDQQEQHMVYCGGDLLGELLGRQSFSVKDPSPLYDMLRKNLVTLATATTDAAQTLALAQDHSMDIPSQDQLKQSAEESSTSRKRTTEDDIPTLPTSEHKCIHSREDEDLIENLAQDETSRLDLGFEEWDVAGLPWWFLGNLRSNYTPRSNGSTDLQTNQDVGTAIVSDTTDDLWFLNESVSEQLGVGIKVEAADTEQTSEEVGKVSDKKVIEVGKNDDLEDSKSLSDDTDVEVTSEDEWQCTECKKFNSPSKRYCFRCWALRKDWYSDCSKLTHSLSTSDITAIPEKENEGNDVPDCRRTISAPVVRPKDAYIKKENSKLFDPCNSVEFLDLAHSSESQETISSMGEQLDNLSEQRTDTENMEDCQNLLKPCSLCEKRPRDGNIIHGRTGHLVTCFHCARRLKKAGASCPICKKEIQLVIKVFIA
Sequence (Q00987 whole entry, looked up): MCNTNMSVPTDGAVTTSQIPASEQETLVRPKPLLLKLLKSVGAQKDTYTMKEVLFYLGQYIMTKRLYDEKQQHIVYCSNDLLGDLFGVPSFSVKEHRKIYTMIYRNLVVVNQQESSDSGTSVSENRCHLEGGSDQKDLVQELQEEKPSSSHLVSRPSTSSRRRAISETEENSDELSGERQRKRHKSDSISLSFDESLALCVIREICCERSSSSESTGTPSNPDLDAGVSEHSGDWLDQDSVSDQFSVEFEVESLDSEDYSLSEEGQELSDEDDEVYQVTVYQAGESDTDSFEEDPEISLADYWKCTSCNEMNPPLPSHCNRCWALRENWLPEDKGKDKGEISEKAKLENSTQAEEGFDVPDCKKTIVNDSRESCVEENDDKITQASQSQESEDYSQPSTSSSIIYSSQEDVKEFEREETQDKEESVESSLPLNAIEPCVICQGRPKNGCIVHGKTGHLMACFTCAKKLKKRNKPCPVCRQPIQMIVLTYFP

inhibition, inactive:
O=C(Cc1ccc(Cl)c(Cl)c1)Nc1ccc(SC(F)F)cc1 -2.4%, CCOc1cc(-c2cc(-c3ccc(NC(C)=O)cc3)nc(N)c2C#N)ccc1O 31.6%, CCc1nc2sc3c(Cl)ncnc3c2c2c1CCCC2 14.9%, CCOc1cc2[nH]c(=S)n(Cc3ccc(C(=O)N4CCN(C)CC4)cc3)c(=O)c2cc1OCC -2.8%, CCCCCCc1cc2cc(-c3nnc(-c4ccccc4)o3)c(=O)oc2cc1O 0.95%, Cc1cccc(-c2nc3ccc(C(=O)NCCN4CCN(C)CC4)cc3nc2-c2cccc(C)c2)c1 28.6%, Cc1ccc(Nc2cc(=O)n(C3CCCCC3)c(=O)[nH]2)cc1C 19.4%, COC(=O)c1ccc(NC(=O)c2cc(Cl)ccc2OC)cc1 3.8%, O=C(CCn1c(=S)[nH]c2cc3c(cc2c1=O)OCO3)NCc1ccc(Cl)cc1 5.65%, COc1ccc(CC(=O)N/N=C(\C)c2ccccn2)cc1 14.6%, O=c1[nH]c(CCl)nc2cc(-c3ccc(Cl)cc3)sc12 7.45%, COc1ccc(/C=C/C(=O)c2ccc(NS(=O)(=O)c3ccc(C)cc3)cc2)cc1O 38.9%, O=C(COC(=O)/C=C/c1cn(-c2ccccc2)nc1-c1cccnc1)Nc1ccc(Cl)cc1Cl 18.3%, CCN1C(=O)c2cccc3c(S(=O)(=O)Nc4ccccc4O)ccc1c23 39%, Cc1[nH]nc(-c2ccc(OCc3cnn(-c4ccccc4)c3)cc2O)c1Oc1ccc(Cl)cc1 25.5%, Nc1nonc1-n1nnc(C(=O)N/N=C/c2ccccc2O)c1CN1CCCC1 33.8%, Nc1ccc(C(=O)Nc2ccccc2N)cc1 6.25%, COc1ccc(-c2nnc(SC(=O)N3c4ccccc4Sc4ccccc43)o2)cc1 31.4%, CCOc1ccc(C2c3[nH]c4ccccc4c3CCN2Cc2cccn2-c2ncccn2)cc1 (stereo unspecified) 32.3%, CCOC(=O)/C=c1\s/c(=C\c2ccc(C#N)cc2)c(=O)n1CC(=O)Nc1cccc(C)c1C 8.85%, COc1cc2[nH]c(=S)n(Cc3ccc(F)cc3)c(=O)c2cc1OC 15.8%, Cc1nn(-c2ccccc2)c2sc(C(=O)N(Cc3ccco3)C(C)C(=O)NC(C)(C)C)cc12 (stereo unspecified) 12.8%, CN1CCN(C2Cc3ccc(Cl)cc3Sc3ccc(F)cc32)CC1 (stereo unspecified) 27.8%, COc1cc(C(=O)NCc2nnc(SCC(=O)Nc3nc4ccc(C)cc4s3)o2)cc(OC)c1OC -0.1%, Cc1cc(C)cc(NC(=O)Cn2cnc3c(nnn3Cc3ccc(F)cc3)c2=O)c1 27.3%, CC1(C)Cc2nc3sc4c(SCC(=O)NC(c5ccccc5)c5ccccc5)ncnc4c3cc2CO1 2.85%, COC(=O)C1=CN(C)C=C(C(=O)OC)C1c1ccc(Cl)cc1Cl 3.05%

inhibition, active:
COc1ccc(Cc2nnc(N/N=C/c3ccccc3O)[nH]c2=O)cc1OC 76.2%, Cc1cc(Nc2cc(N3CCN(C)CC3)nc(Sc3ccc(NC(=O)C4CC4)cc3)n2)n[nH]1 82%, COc1cc(SC)ccc1C(=O)Nc1nc(C)cs1 57.5%, Cc1ccccc1C(=O)N1CCN(c2ccc(NC(=O)c3cccs3)cc2)CC1 48.6%, Clc1cccc(Cl)c1OCCOCCNCc1ccccc1 86%, c1ccc2c(c1)CSc1sccc1C2=C1CCNCC1 72.3%, Cc1cc(NC(=O)/C=C/C(=O)N(c2ccccc2C)C(C(=O)NC2CCCC2)c2ccc(F)cc2)no1 (stereo unspecified) 70%, COc1ccc(C2=Nn3c(nnc3-c3ccccc3OC)SC2)cc1OC1CCCC1 73.4%, CNC[C@H](CC1CCCCC1)NC[C@H](NCCC1CCCC1)[C@H](C)O 77%, Cc1ccnc(NC(=O)C2CCN(S(=O)(=O)c3c(C)c(C)cc(C)c3C)CC2)c1 69.8%, COc1cccc2sc(N(CCCN(C)C)C(=O)C(c3ccccc3)c3ccccc3)nc12 86.2%, CC1(C)CCSC(/C=C/c2ccccc2)=N1 68%, NC(N)=Nc1nc(-c2ccccc2)c2cc(Cl)ccc2n1 59.5%, O=C(CC(O)(C(F)(F)F)C(F)(F)F)Nc1ccc(Cl)c(Cl)c1 95.7%, CCCOc1ccccc1C1CC(=O)Nc2cc3c(cc21)OCO3 (stereo unspecified) 61.9%, COc1cccc(-c2nnc(NC(=O)c3ccc(S(=O)(=O)N(CC(C)C)CC(C)C)cc3)o2)c1 52.3%, Cc1ccc(N(Cc2cc(=O)[nH]c3ccccc23)C(=O)CCl)cc1 74.9%, NS(=O)(=O)c1ccc(N=Nc2c(O)[nH]c3ccc(Br)cc23)cc1 42.6%, COc1ccc(CNc2nc(NCc3ccc(OC)cc3)c3ncn(C4CCCC4)c3n2)cc1 45.4%, N=c1n(CCc2ccccc2)c2ccccc2n1Cc1ccccc1F 52.5%, CCN1CCN(CCNC(=O)c2ccc(/C=C3/Sc4ccccc4N(Cc4cccc(C)c4)C3=O)cc2)CC1 81.8%, Cc1ccc(C)c(N2CCN(C(=O)CCCCCn3c(=S)[nH]c4ccc(N5CCOCC5)cc4c3=O)CC2)c1 43.1%, CC(C)(C)CC(C)(C)NCC(O)COCCOc1ccc(Br)cc1 (stereo unspecified) 51.1%, COc1ccc(NC(=O)/C(Cl)=C(/Cl)S(=O)Cc2ccc(C)cc2)cn1 (stereo unspecified) 99.5%, COc1cc(N=Cc2c(O)[nH]c3ccccc23)cc(OC)c1OC 73.8%, Cc1c(CN2CCC(CO)(CCOc3ccccc3)CC2)[nH]c2ccc(Cl)cc12 75.5%, Cc1cc(CNC(=O)c2cccc([N+](=O)[O-])c2)c2ccccc2n1 58.7%, CCNS(=O)(=O)c1ccc(NC(=O)Nc2cccc(C(F)(F)F)c2)cc1 42.4%, COc1ccc(C(CCN(Cc2ccc(OC)c(OC)c2)C(=O)CCl)c2ccccc2)cc1 (stereo unspecified) 73.3%, Nc1nonc1-c1nc2ccccc2n1Cc1ccc(F)cc1 63.5%, Cn1c(=O)n(C)c2cc(C(=O)Nc3ccc4c(c3)OCO4)ccc21 47.6%, CC[C@]1(C(=O)OC)[C@H]2C(=O)N(Cc3ccccc3)C(=O)[C@H]2[C@H]2CN=C(SCc3ccc(Cl)cc3)N21 99.7%, COc1ccccc1-n1nnnc1S(=O)(=O)Cc1ccc(Cl)cc1 74.9%, Cc1ccc(C(=O)N/C(=C/c2ccc(-c3cccc([N+](=O)[O-])c3)o2)C(=O)NCCCN(C)C)cc1 49.5%, COc1ccc(-c2cn[nH]c2-c2ccc(OC)cc2)cc1 63%, O=C(CN1C(=O)c2ccccc2S1(=O)=O)N1CCc2ccccc21 53%, O=[N+]([O-])c1ccccc1S(=O)(=O)Nc1cccc2cccnc12 64.5%, O=C1/C(=C/c2ccc(F)cc2)SC(=S)N1CCCC(=O)N1CCCCC1CCO (stereo unspecified) 49.8%, Cn1cc(/C=C/c2nc3ccccc3c(=O)n2-c2cccc([N+](=O)[O-])c2)c2ccccc21 40.4%
